# The supplement of paper PMC8728848
# This is one part of a sample in which the strongest signals are shown more often than they occur.
# Assays:
# Experiment in all cases: glycan array binding signal (z-score within array); higher = stronger binding
# Conditions in all cases: glycan notation: IUPAC condensed, linker removed
# [1] = target: Fuc(a1-2)Gal(b1-4)GlcNAc(b1-2)Man
# Outline: (§1)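 Glycan array data were curated from 3228 arrays in the Consortium for Functional Glycomics database and kept only where the protein sequence was available. Glycan names were converted to IUPAC-condensed notation, and columns mapping to the same glycan were averaged. The binding signal is a within-array Z-score, averaged across arrays of the same protein sequence at different concentrations or buffers and across linkers. Negative Z-scores can be read as non-binding.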
# [2] = target: Fuc(a1-2)Gal(b1-4)GlcNAc(b1-2)Man(a1-3)[Fuc(a1-2)Gal(b1-4)GlcNAc(b1-2)Man(a1-6)]Man(b1-4)GlcNAc(b1-4)GlcNAc
# Outline: as §1
# [3] = target: Fuc(a1-2)Gal(b1-4)[Fuc(a1-3)]GlcNAc(b1-2)Man(a1-3)[Fuc(a1-2)Gal(b1-4)[Fuc(a1-3)]GlcNAc(b1-2)Man(a1-6)]Man(b1-4)GlcNAc(b1-4)[Fuc(a1-6)]GlcNAc
# Outline: as §1
# Fuc(a1-2)Gal6S(b1-4)Glc = target: Fuc(a1-2)Gal6S(b1-4)Glc
# Outline: as §1
# [4] = target: Fuc(a1-2)[Gal(a1-3)]Gal(b1-3)GlcNAc(b1-2)Man(a1-3)[Fuc(a1-2)[Gal(a1-3)]Gal(b1-3)GlcNAc(b1-2)Man(a1-6)]Man(b1-4)GlcNAc(b1-4)GlcNAc
# Outline: as §1
# [5] = target: Fuc(a1-2)[GalNAc(a1-3)]Gal(b1-3)GlcNAc
# Outline: as §1
# [6] = target: Fuc(a1-2)[GalNAc(a1-3)]Gal(b1-4)Glc
# Outline: as §1
# [7] = target: Fuc(a1-3)[Gal(b1-4)]GlcNAc(b1-2)Man(a1-3)[Fuc(a1-3)[Gal(b1-4)]GlcNAc(b1-2)Man(a1-6)]Man(b1-4)GlcNAc(b1-4)GlcNAc
# Outline: as §1
# [8] = target: Gal(a1-3)Gal(b1-3)[Fuc(a1-4)]GlcNAc(b1-2)Man(a1-3)[Gal(a1-3)Gal(b1-3)[Fuc(a1-4)]GlcNAc(b1-2)Man(a1-6)]Man(b1-4)GlcNAc(b1-4)GlcNAc
# Outline: as §1
# [9] = target: Gal(a1-3)[Gal(a1-4)]Gal(b1-4)GlcNAc
# Outline: as §1
# [10] = target: Gal(b1-3)GlcNAc(b1-2)[Gal(b1-3)GlcNAc(b1-6)]Man(a1-6)[Gal(b1-3)GlcNAc(b1-2)Man(a1-3)]Man(b1-4)GlcNAc(b1-4)GlcNAc
# Outline: as §1
# [11] = target: Gal(b1-3)GlcNAc(b1-6)GalNAc
# Outline: as §1
# [12] = target: Gal(b1-3)[Fuc(a1-4)]GlcNAc
# Outline: as §1
# Gal(b1-4)GlcNAc(b1-2)Man = target: Gal(b1-4)GlcNAc(b1-2)Man
# Outline: as §1
# [13] = target: Gal(b1-4)GlcNAc(b1-2)Man(a1-3)[Gal(b1-4)GlcNAc(b1-2)Man(a1-6)]Man(b1-4)GlcNAc(b1-4)[Fuc(a1-6)]GlcNAc
# Outline: as §1
# [14] = target: Gal(b1-4)GlcNAc(b1-2)Man(a1-6)[Man(a1-3)]Man(b1-4)GlcNAc(b1-4)GlcNAc
# Outline: as §1
# [15] = target: Gal(b1-4)GlcNAc(b1-3)Gal(b1-4)GlcNAc(b1-3)Gal(b1-4)GlcNAc(b1-3)Gal(b1-4)GlcNAc(b1-3)Gal(b1-4)GlcNAc(b1-2)Man(a1-3)[Gal(b1-4)GlcNAc(b1-3)Gal(b1-4)GlcNAc(b1-3)Gal(b1-4)GlcNAc(b1-3)Gal(b1-4)GlcNAc(b1-3)Gal(b1-4)GlcNAc(b1-2)Man(a1-6)]Man(b1-4)GlcNAc(b1-4)GlcNAc
# Outline: as §1
# [16] = target: Gal(b1-4)GlcNAc(b1-3)Gal(b1-4)GlcNAc(b1-3)Gal(b1-4)GlcNAc(b1-3)Gal(b1-4)GlcNAc(b1-3)Gal(b1-4)GlcNAc(b1-3)Gal(b1-4)GlcNAc(b1-2)Man(a1-3)[Gal(b1-4)GlcNAc(b1-3)Gal(b1-4)GlcNAc(b1-3)Gal(b1-4)GlcNAc(b1-3)Gal(b1-4)GlcNAc(b1-3)Gal(b1-4)GlcNAc(b1-3)Gal(b1-4)GlcNAc(b1-2)Man(a1-6)]Man(b1-4)GlcNAc(b1-4)GlcNAc
# Outline: as §1
# [17] = target: Gal(b1-4)GlcNAc(b1-3)Gal(b1-4)GlcNAc(b1-3)GalNAc
# Outline: as §1
# Gal3S6S(b1-4)GlcNAc = target: Gal3S6S(b1-4)GlcNAc
# Outline: as §1
# [18] = target: GalNAc3S(b1-4)[Fuc(a1-3)]GlcNAc
# Outline: as §1
# [19] = target: GlcA3S(b1-3)Gal(b1-4)GlcNAc(b1-2)Man
# Outline: as §1
# [20] = target: GlcNAc(a1-4)Gal(b1-4)GlcNAc(b1-3)Gal(b1-4)GlcNAc(b1-3)Gal(b1-4)GlcNAc
# Outline: as §1
# [21] = target: GlcNAc(b1-2)Man(a1-3)[GlcNAc(b1-4)][GlcNAc(b1-2)Man(a1-6)]Man(b1-4)GlcNAc(b1-4)GlcNAc
# Outline: as §1
# [22] = target: GlcNAc(b1-2)[GlcNAc(b1-4)]Man(a1-3)[GlcNAc(b1-2)Man(a1-6)]Man(b1-4)GlcNAc(b1-4)GlcNAc
# Outline: as §1
# GlcNAc(b1-3)Gal(b1-4)Glc = target: GlcNAc(b1-3)Gal(b1-4)Glc
# Outline: as §1
# [23] = target: GlcNAc(b1-3)Gal(b1-4)GlcNAc(b1-3)Gal(b1-4)GlcNAc
# Outline: as §1
# [24] = target: GlcNAc(b1-3)Gal(b1-4)GlcNAc(b1-3)Gal(b1-4)GlcNAc(b1-3)Gal(b1-4)GlcNAc(b1-2)Man(a1-3)[GlcNAc(b1-3)Gal(b1-4)GlcNAc(b1-3)Gal(b1-4)GlcNAc(b1-3)Gal(b1-4)GlcNAc(b1-2)Man(a1-6)]Man(b1-4)GlcNAc(b1-4)[Fuc(a1-6)]GlcNAc
# Outline: as §1
# [25] = target: GlcNAc(b1-3)Gal(b1-4)GlcNAc(b1-3)GalNAc
# Outline: as §1
# Kdn(a2-6)Gal(b1-4)GlcNAc = target: Kdn(a2-6)Gal(b1-4)GlcNAc
# Outline: as §1
# [26] = target: Man(a1-2)Man(a1-3)[Man(a1-2)Man(a1-6)]Man
# Outline: as §1
# [27] = target: Man(a1-3)[Man(a1-6)]Man(a1-6)[Man(a1-3)]Man(b1-4)GlcNAc(b1-4)GlcNAc
# Outline: as §1
# MurNAc(b1-4)GlcNAc = target: MurNAc(b1-4)GlcNAc
# Outline: as §1
# [28] = target: Neu5Ac(a2-3)Gal(b1-3)GalNAc
# Outline: as §1
# [29] = target: Neu5Ac(a2-3)Gal(b1-3)]Neu5Ac(a2-3)Gal(b1-4)]GlcNAc
# Outline: as §1
# [30] = target: Neu5Ac(a2-3)Gal(b1-4)GlcNAc(b1-2)[Neu5Ac(a2-3)Gal(b1-4)GlcNAc(b1-4)]Man(a1-3)[GlcNAc(b1-4)][Neu5Ac(a2-3)Gal(b1-4)GlcNAc(b1-4)Man(a1-6)]Man(b1-4)GlcNAc(b1-4)GlcNAc
# Outline: as §1
# [31] = target: Neu5Ac(a2-3)Gal(b1-4)GlcNAc(b1-3)Gal(b1-4)GlcNAc(b1-3)GalNAc
# Outline: as §1
# [32] = target: Neu5Ac(a2-3)[GalNAc(b1-4)]Gal(b1-4)Glc
# Outline: as §1
# [33] = target: Neu5Ac(a2-6)Gal(b1-4)GlcNAc(b1-2)Man(a1-3)[Neu5Ac(a2-6)Gal(b1-4)GlcNAc(b1-2)Man(a1-6)]Man(b1-4)GlcNAc(b1-4)GlcNAc
# Outline: as §1
# [34] = target: Neu5Ac(a2-8)Neu5Gc(a2-3)Gal(b1-4)GlcNAc
# Outline: as §1
# Neu5Gc(a2-3)Gal(b1-4)Glc = target: Neu5Gc(a2-3)Gal(b1-4)Glc
# Outline: as §1
# [35] = target: Neu5Gc(a2-6)Gal(b1-4)GlcNAc
# Outline: as §1
binder,measurement,setting,value
PX15618A-bth-503-24-503 (Bacteroides thetaiotaomicron) (protein) NKSEDKLSGDDFWAQGNETNAEAFLLSIYNSFRNATMSQRPFLTYSGDMRCAPITAYSTGDKYVAYLANNDMGELRNTYPDDARGGLIMQWDVFYTAIQDANILLAEIDKVPGMDELKRSRFKAEAIFMRSLSYFFIVRAFGDVPYYTNAYNEAPLPRTNMVIVLQNCLADLQPLLDDDPGAEVLPWSYSSYSSKGIRASRGSVIALMMHINLWLVQFDAQNKEQYYRNVVSLGEELERNNGAYSLLDINRSSVIFAGGSDEGLFEIAQNINFNEIFMMNAKFSDNVSYSCLNKSMPLFCYSGDYLMTLFPMYEDDARKELWFDEKIYSTSVSSSAPKEIKKFWNIDTYGNGTITSNSGNQIVFRYAGALLLYAEALAALGTNDTKACELLNRVRNRAHASEINTSGSELMDAIFWERCRELIGEGHYYYDLVRTGKVYNRNYCMNPMTRTNFNVGAWTWPIHRNALKNNTQIGLNLFWE,glycan array binding signal (z-score),[1],-0.103
same,glycan array binding signal (z-score),[2],2.2
same,glycan array binding signal (z-score),[3],0.352
same,glycan array binding signal (z-score),Fuc(a1-2)Gal6S(b1-4)Glc,2.77
same,glycan array binding signal (z-score),[4],-0.62
same,glycan array binding signal (z-score),[5],-0.665
same,glycan array binding signal (z-score),[6],-0.32
same,glycan array binding signal (z-score),[7],-0.28
same,glycan array binding signal (z-score),[8],6.49
same,glycan array binding signal (z-score),[9],3.72
same,glycan array binding signal (z-score),[10],2.47
same,glycan array binding signal (z-score),[11],2.58
same,glycan array binding signal (z-score),[12],-0.361
same,glycan array binding signal (z-score),Gal(b1-4)GlcNAc(b1-2)Man,-0.307
same,glycan array binding signal (z-score),[13],0.092
same,glycan array binding signal (z-score),[14],12.1
same,glycan array binding signal (z-score),[15],2.83
same,glycan array binding signal (z-score),[16],2.95
same,glycan array binding signal (z-score),[17],-0.08
same,glycan array binding signal (z-score),Gal3S6S(b1-4)GlcNAc,3.43
same,glycan array binding signal (z-score),[18],-0.361
same,glycan array binding signal (z-score),[19],-0.619
same,glycan array binding signal (z-score),[20],-0.188
same,glycan array binding signal (z-score),[21],-0.381
same,glycan array binding signal (z-score),[22],-0.803
same,glycan array binding signal (z-score),GlcNAc(b1-3)Gal(b1-4)Glc,-0.199
same,glycan array binding signal (z-score),[23],-0.161
same,glycan array binding signal (z-score),[24],0.037
same,glycan array binding signal (z-score),[25],0.059
same,glycan array binding signal (z-score),Kdn(a2-6)Gal(b1-4)GlcNAc,0.229
same,glycan array binding signal (z-score),[26],-0.505
same,glycan array binding signal (z-score),[27],0.524
same,glycan array binding signal (z-score),MurNAc(b1-4)GlcNAc,0.506
same,glycan array binding signal (z-score),[28],-0.436
same,glycan array binding signal (z-score),[29],0.09
same,glycan array binding signal (z-score),[30],-0.189
same,glycan array binding signal (z-score),[31],-0.707
same,glycan array binding signal (z-score),[32],-0.82
same,glycan array binding signal (z-score),[33],-0.217
same,glycan array binding signal (z-score),[34],13.7
same,glycan array binding signal (z-score),Neu5Gc(a2-3)Gal(b1-4)Glc,-0.471
same,glycan array binding signal (z-score),[35],-0.58
